Results: PubChem BioAssay (NCI)
This is part of a sample that, as a whole, favours compounds with a hit. Of some 83,000 tested, about 20% had one in any assay.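 Single-concentration screen, 48 h exposure, 96-well plates. Endpoint: percent growth. Below 10 = active.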 Activity calls are given as the source filed them.

Key:
Assay in all cases: NCI-60 one-dose screen, 48 h (100 = growth as untreated, 0 = no growth, -100 = all killed)
Details in all cases: 10 µM
[1] = system: NCI-H23 lung
[2] = system: NCI-H226 lung
[3] = system: NCI-H322M lung
[4] = system: HOP-62 NSCLC
[5] = system: NCI-H460 lung
[6] = system: HOP-92 NSCLC
[7] = system: NCI-H522 lung
[8] = system: A549/ATCC NSCLC
[9] = system: 786-0 renal
[10] = system: COLO 205 colon
[11] = system: DU-145 prostate
[12] = system: K-562 leukemia
[13] = system: MALME-3M melanoma
[14] = system: MDA-MB-231 breast
[15] = system: RXF 393 renal
[16] = system: SF-268 CNS
[17] = system: SF-295 CNS
[18] = system: SF-539 CNS
[19] = system: UACC-257 melanoma
[20] = system: M14 melanoma

Measured: growth

Cc1cc(C(F)(F)F)ccc1C(=O)Nc1sc2c(c1C#N)CCC(=O)C2
active: [1] -28.3% | [2] -13% | [4] 1.05% | [5] 4.71% | [6] -64.4% | [7] -62.9% | [10] -94.4% | [12] 2.39% | [13] -82.5% | [14] -73.4% | [15] -64.9% | [17] -25.5% | [18] -79.9% | [19] -39.5% | [20] -59.2%
inactive: [3] 29.8% | [8] 30% | [9] 12.7% | [11] 20.3% | [16] 17.1%

C=C(c1ccc(OC)c(N)c1)c1cc(C)nc2ccccc12
active: [5] -4.48% | [7] -29.4% | [10] -79.8% | [17] 6.83% | [18] -34.2%
inactive: [1] 12.3% | [2] 22.8% | [3] 37.8% | [4] 30.9% | [6] 53.8% | [8] 19.9% | [9] 22.6% | [11] 14.9% | [12] 11.3% | [13] 49.9% | [14] 10.5% | [15] 51.4% | [16] 24.3% | [19] 63.3% | [20] 16%

O=C(N=Nc1c(O)[nH]c2ccc(Br)cc12)c1ccc2nc(-c3ccccc3)[nH]c2c1
active: [1] -66.1% | [2] -47.9% | [3] -62.9% | [4] -61.9% | [5] -73.5% | [6] -78.8% | [7] -79% | [8] -24.6% | [9] -92.9% | [10] -67.5% | [11] -60.5% | [12] 1.09% | [13] -99.2% | [14] -97.5% | [15] -79.7% | [16] -53.3% | [17] -81.9% | [18] -97.9% | [19] -19.9% | [20] -85.9%

CCCCCCCCCCCCCCCCCCCC(=O)NCCc1c[nH]c2ccc(O)cc12
active: [7] -13.2%
inactive: [1] 103% | [2] 87.6% | [3] 114% | [4] 144% | [5] 101% | [6] 148% | [8] 90.8% | [9] 100% | [10] 147% | [11] 105% | [12] 74.5% | [13] 120% | [14] 78% | [15] 115% | [16] 91.6% | [17] 96.3% | [18] 60.8% | [19] 107% | [20] 101%

COc1ccc2c3nc4cc(C)c(C)cc4nc3n(CCN(C)C)c2c1
active: [1] 8.28% | [3] 0.682% | [4] 8.8% | [5] -50.6% | [7] -22.4% | [8] -59.8% | [9] -42.7% | [11] -3.48% | [12] 3.09% | [13] -86% | [14] -10% | [15] -25.5% | [17] -59.4% | [18] -88.1% | [20] -73.5%
inactive: [2] 12.1% | [6] 27.1% | [10] 62.5% | [16] 27.8% | [19] 10.5%

CN1CCCN(Cc2ccc(C(=O)Nc3cccc(Nc4ccc5cc(O)ccc5n4)c3)cc2C(F)(F)F)CC1
active: [9] 8.41% | [17] -68.5%
inactive: [1] 68.8% | [2] 103% | [3] 89.1% | [4] 95.9% | [5] 27.7% | [6] 53.3% | [7] 80.3% | [8] 64.7% | [10] 63.2% | [11] 73.7% | [12] 14.8% | [13] 51% | [14] 34.9% | [15] 60.8% | [16] 62.5% | [18] 41.8% | [19] 59.8% | [20] 47.2%

Brc1ccc(/C=N/Nc2ncnc3sc4c(c23)CCN(Cc2ccccc2)C4)cc1
active: [2] 3.93% | [20] -12.1%
inactive: [1] 91.8% | [3] 94.1% | [4] 103% | [5] 14% | [6] 67% | [7] 90.4% | [8] 74.2% | [9] 48.5% | [10] 34.8% | [11] 47.2% | [12] 20.9% | [13] 38.7% | [14] 22.1% | [15] 66.7% | [16] 74.2% | [17] 58.7% | [18] 71.4% | [19] 56.7%

COc1cc2oc(-c3cccc(C(=O)Nc4ccc(Cl)cc4)c3)cc(=O)c2c(OCCNC(=O)CNC(=O)OC(C)(C)C)c1OC
active: [15] -17.7%
inactive: [1] 63.8% | [2] 59.7% | [3] 71.6% | [4] 74.7% | [5] 76% | [6] 54.7% | [7] 45.7% | [8] 53.9% | [9] 76.1% | [10] 56.8% | [11] 77.5% | [12] 46% | [13] 65% | [14] 30.1% | [16] 81.8% | [17] 50.6% | [18] 67.3% | [19] 80.8% | [20] 60.2%

C=C1CCC2C3(C)COC(c4ccccc4F)OC3CCC2(C)C1C/C=C1/C(=O)OCC1O (stereo not given)
active: [1] -38.8% | [2] -25.6% | [4] -41.7% | [5] -14.6% | [6] -37.5% | [7] -72.5% | [8] -5.16% | [9] -86.8% | [10] -56.3% | [11] -27.8% | [13] -76.8% | [14] -54% | [15] -68.5% | [17] -36.1% | [18] -87.5% | [19] -77.6% | [20] -54.1%
inactive: [3] 14.5% | [12] 12.3% | [16] 58%

Nc1cccnc1/C=N/NC(=S)NCCNC(=O)c1ccc(-n2nc(-c3ccccc3O)nc2-c2ccccc2O)cc1
inactive: [3] 19.3% | [4] 22.1% | [5] 37.6% | [8] 15% | [10] 15.1% | [11] 27.9% | [13] 14.3% | [14] 19.8% | [16] 32.8%
active: [1] -1.31% | [2] 2.65% | [6] -2.21% | [7] 4.39% | [9] -1.51% | [12] 7.44% | [15] -10.6% | [17] -6.19% | [18] -23.2% | [19] 7.34% | [20] -39%

O=C1Nc2ccc(F)cc2/C1=C/c1cccc(OCc2ccccn2)c1
inactive: [1] 58.3% | [2] 49.9% | [3] 77% | [4] 78.9% | [5] 36.5% | [6] 26.5% | [8] 77.4% | [9] 56% | [10] 98.8% | [11] 42.5% | [13] 54.1% | [14] 30.7% | [15] 28.3% | [16] 23.4% | [17] 24.3% | [18] 35.5% | [19] 44.1% | [20] 36.3%
active: [7] -14.1% | [12] 4.79%

N#Cc1c(-c2ccc(F)cc2)nc(SCc2ccc([N+](=O)[O-])cc2)nc1N1CCOCC1
active: [15] 9.79%
inactive: [1] 74.8% | [2] 23.8% | [3] 82.7% | [4] 34.7% | [5] 77.4% | [6] 36.7% | [7] 41.3% | [8] 63.4% | [9] 30.2% | [10] 90.9% | [11] 73.3% | [12] 76.9% | [13] 42.8% | [14] 47.1% | [16] 49.3% | [17] 41.5% | [18] 26.2% | [19] 54.2% | [20] 87.7%

O=C(c1ccc(O)cc1)C1[C@H](c2ccc(Br)cc2)[C@@H](c2ccccc2)NC12C(=O)Nc1ccccc12 (stereo not given in full)
inactive: [2] 43.5% | [3] 51.6% | [4] 39.4% | [7] 32.4% | [8] 29.5% | [9] 16.3% | [11] 49.1% | [12] 35.3% | [13] 43.6% | [16] 35.5% | [17] 29.9% | [18] 41.2% | [19] 75.9% | [20] 51.7%
active: [1] 7.68% | [5] 2.57% | [6] 8.1% | [10] -46.4% | [14] -40.8% | [15] -16.4%

O=C(Nc1nc2ccc([N+](=O)[O-])cc2s1)Nc1ccccc1I
inactive: [11] 17.9% | [16] 22%
active: [1] -6.9% | [2] -7.84% | [3] -0.431% | [4] 7.62% | [5] 6.36% | [6] -28.1% | [7] -23.7% | [8] 3.05% | [9] 0.486% | [10] -94.2% | [12] 4.53% | [13] -5.11% | [14] 0.0164% | [15] -12.7% | [17] -25.8% | [18] -0.233% | [19] -17.8% | [20] 2.29%

COc1cc(OC(F)(F)F)ccc1C(=O)Nc1sc2c(c1C#N)CCC(=O)C2
active: [7] -36.3% | [18] 8.76%
inactive: [1] 54.5% | [2] 87.9% | [3] 97.9% | [4] 84.8% | [5] 100% | [6] 95.2% | [8] 93.5% | [9] 97.5% | [10] 97.8% | [11] 103% | [12] 11% | [13] 85% | [14] 66.7% | [15] 22.8% | [16] 96.6% | [17] 60.7% | [19] 98% | [20] 64.4%
